Results filed as inconclusive are left out. A number with no mark means an inactive call. Calls of active or inactive are those of the source. Unless noted, calls come from the whole dose curve; as a rule, active = well fitted curve in the direction sought with a large enough effect; inconclusive = small, poorly fitted or top-dose-only effect, or another doubt; inactive = no such curve, though single readings can be large; an effect the other way counts as inactive or inconclusive.
Target: Calcium and integrin-binding protein 1 (Homo sapiens) (UniProt Q99828)
Sequence (Q99828 whole entry, looked up): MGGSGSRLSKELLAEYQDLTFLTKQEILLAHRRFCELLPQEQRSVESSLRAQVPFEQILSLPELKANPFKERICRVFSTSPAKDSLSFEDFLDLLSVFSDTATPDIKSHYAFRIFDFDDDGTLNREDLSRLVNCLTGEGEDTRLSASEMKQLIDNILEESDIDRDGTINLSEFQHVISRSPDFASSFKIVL
Experiment: Primary qHTS for Identification of Calcium Integrin Binding Protein 1 (CIB1) Competitor (AID 1508620);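 note: GST tagged CIB1 binding a fluorescein labelled alphaIIb integrin peptide tracer; top concentration of the series differs between compounds; % is set by controls: 0 for no effect and ±100 for the full control effect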
Settings: CIB1-GST / FITC-alphaIIb peptide fluorescence polarization; series mostly up to 57.7 µM; activity change, negative = inhibition: at the top concentration
Outline: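 Fluorescence polarization competition: GST-tagged CIB1 (1 uM final) preincubated with compound 15 min at room temperature, then FITC-labelled alphaIIb peptide (100 nM final) added. After 15 min at room temperature, polarization read at Ex 480/Em 540.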

SMILES	activity change, negative = inhibition
CC(=O)OC/C(=C/C(=O)O)CC[C@@H]1C(CO)=CC[C@@H]2C(C)(C)CCC[C@@]12C	-4.03%
Cc1nnc(-c2ccc3occ(-c4ccc(S(C)=O)cc4)c3c2)o1 (stereo not drawn)	0.238% [at 114 µM]
C=C(C)C1Cc2c(ccc3c2OCC(c2ccc(O)cc2O)C3)O1 (stereo not drawn)	-7.83%
CC(O)C(=O)/C=C/C=C/C(=O)OC1C=C2COC(=O)C2(O)C2(C)CCCC(C)(C)C12 (stereo not drawn)	-5.7%
CC1OC(O[C@@H]2[C@H](O)[C@@H](OC3OC(CO)C(O)C(O)C3O)[C@H](OC(=O)[C@]34CCC(C)(C)C[C@H]3C3=CCC5[C@@]6(C)CC[C@H](O[C@@H]7O[C@H](C(=O)O)[C@@H](O)[C@H](O[C@@H]8OC[C@@H](O)[C@H](O)[C@H]8O)[C@H]7O[C@@H]7O[C@H](CO)[C@H](O)[C@H](O)[C@H]7O)[C@@](C)(C=O)C6CC[C@@]5(C)[C@]3(C)C[C@H]4O)O[C@@H]2C)C(O)C(O)C1OC1OCC(O)C(O)C1O (stereo partly drawn)	-2.12% [at 12.4 µM]
CC(C)[C@@](O)(c1ccc2cc(OC(F)F)c(OC(F)F)cc2c1)c1cn[nH]n1	-5.15% [at 114 µM]
CCOC(=O)c1ccc(NC2CCCCC2)c(N)c1	1.96% [at 114 µM]
CC(=O)O[C@@H]1CC2C(C)(C)C(=O)C=C[C@]2(C)C2CC[C@]3(C)C(=CC(=O)[C@@H]3c3ccoc3)[C@@]21C (stereo partly drawn)	4.58%
CC1CCCCCCCc2cc(O)cc(O)c2C(=O)O1 (stereo not drawn)	0.134% [at 114 µM]
C/C=C(\C)C(=O)OC1C(C)C2(O)C3C=C(C)C(=O)C3CC(CO)=CC2C2C(C)(C)C12OC(C)=O (stereo not drawn)	-4.5%
CC(C)=CCc1c(O)cc2oc3cc(C)cc(O)c3c2c1C	-2.61% [at 114 µM]
CN1CCCC1Cc1c[nH]c2ccc(CCS(=O)(=O)c3ccccc3)cc12 (stereo not drawn)	1.37% [at 114 µM]
C=C1C(=O)OC2CC(COC(=O)C(C)C)=C(C(C)CCCOC(C)=O)[C@@H](OC(C)=O)C12 (stereo partly drawn)	3.31%
C=C(C)[C@H]1CC[C@]2(C(=O)O)CC[C@]3(C)C(CCC4[C@@]5(C)CCC(=O)C(C)(C)C5CC[C@]43C)C12 (stereo partly drawn)	-12.1%
COc1cc(O)cc2c1C(=O)OC(C)CCCCCCC2 (stereo not drawn)	-1.17% [at 114 µM]
CCC(C)/C=C(C)/C=C/C1=CC2=C(Cl)C(=O)C(C)(O)C(=O)C2(O)C(OC)O1 (stereo not drawn)	48%
COC(=O)[C@@H](NC(=O)[C@H](CC(C)C)NC(=O)N(Cc1ccccc1)C[C@@H](O)[C@H](Cc1ccccc1)NC(=O)OC(C)(C)C)C(C)C	5.04% [at 30.2 µM]
COCCCc1sc(-c2ccccc2)nc1C(=O)Nc1ccccc1-c1nc2cc(CN3CCCC3)cnc2s1	1.27%
COC(=O)[C@H](c1ccccc1Cl)N1CCC2SC(=O)C=C2C1 (stereo partly drawn)	-1.6% [at 114 µM]
Cc1onc(-c2c(Cl)cccc2Cl)c1CC(=O)NCc1ccc(OCC(F)(F)F)nc1	6.04% [at 114 µM]
CCC(C)/C=C(C)/C=C/C(=O)C1CCC(O)C(C)(O)C1=O (stereo not drawn)	-3.84% [at 114 µM]
Cc1c(F)cc(C(=O)NC2CC2)cc1-c1ccc(C(=O)NCC(C)(C)C)cn1	-8.2% [at 114 µM]
COc1cc(Cc2cnc(N)nc2N)c(C(C)C)cc1OC	2.79% [at 114 µM]
CC1=CCC2C(C)(C)CCCC2(C)C1CC12OC1C(O)C(CO)=CC2O (stereo not drawn)	-1.56%
COc1cccc(CN(C(=O)CC(C)(C)C)C2CC(C(=O)N3CCNCC3)N(Cc3ccc4c(c3)OCO4)C2)c1 (stereo not drawn)	4.76% [at 114 µM]
N[C@@H](CC(=O)Nc1ccc(Oc2cc(F)c(F)cc2Br)cc1)C(=O)O	-1.55% [at 114 µM]
O=C(OC(C(F)(F)F)C(F)(F)F)N1CCN(Cc2cccc(Oc3ccccc3)c2)CC1	2.56% [at 114 µM]
COc1cc(C)c(C(=O)OC2C(C)OC(OC3CCC(C)C4C3C=C(C)C3/C(C)=C\CC/C(C)=C/C5(C)C=C(C(=O)O)C(C)CC56OC(=O)/C(=C(\O)C34C)C6=O)C(O)C2O)c(OC)c1 (stereo not drawn)	26.6% [at 30.2 µM]

Target: Cytochrome P450 2D6 (Homo sapiens) (UniProt P10635)
Sequence (P10635 whole entry, looked up): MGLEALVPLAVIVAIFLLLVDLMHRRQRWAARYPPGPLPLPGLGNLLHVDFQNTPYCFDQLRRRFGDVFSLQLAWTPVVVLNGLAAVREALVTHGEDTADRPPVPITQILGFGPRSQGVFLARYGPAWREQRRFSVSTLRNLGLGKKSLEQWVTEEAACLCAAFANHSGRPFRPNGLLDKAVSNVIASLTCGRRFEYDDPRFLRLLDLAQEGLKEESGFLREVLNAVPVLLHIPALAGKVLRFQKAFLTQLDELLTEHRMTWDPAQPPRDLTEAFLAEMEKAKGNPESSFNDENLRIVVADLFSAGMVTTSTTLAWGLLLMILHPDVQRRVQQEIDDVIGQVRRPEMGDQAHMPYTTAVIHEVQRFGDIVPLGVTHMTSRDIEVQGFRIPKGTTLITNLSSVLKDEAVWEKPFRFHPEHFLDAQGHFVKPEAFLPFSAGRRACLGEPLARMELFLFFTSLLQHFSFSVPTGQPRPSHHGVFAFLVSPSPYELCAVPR
Experiment: Cytochrome P450 family 2 subfamily D member 6 (CYP2D6) small molecule antagonists: luciferase biochemical (cell-free) qHTS assay (AID 1645840; active = well fitted curve in the direction sought with a large enough effect in the repeat runs; an effect the other way counts as inactive or inconclusive; note: nearly all actives have a fitted effect of over 55% in size; note: potency is the fitted concentration of half-maximal effect; for activity change, negative = inhibition: % is set by controls: 0 for no effect and ±100 for the full control effect)
Settings: P450-Glo CYP2D6 enzyme, luciferin luminescence, 1 h; series mostly up to 57.4 µM; activity change, negative = inhibition: at the top concentration
Outline: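 P450-Glo luminescent screen: recombinant CYP2D6 enzyme–proluciferin substrate mix preincubated with compound 10 min at room temperature, then NADPH regeneration added for 1 h at room temperature. Detection reagent added for 20 min; luciferin light read as relative luminescence units.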

SMILES	Potency	activity change, negative = inhibition [%]
CCOc1ccc(-c2nn3ncccc3c2-c2ccc(S(C)(=O)=O)cc2)cc1	1.07 µM (active)	
CCC(=O)N1CCc2cc(OC)c(O)cc2C1	16.9 µM (active)	
Cc1nnc(-c2ccc3occ(-c4ccc(S(C)=O)cc4)c3c2)o1 (stereo not drawn)		4.43
CC(C)[C@@](O)(c1ccc2cc(OC(F)F)c(OC(F)F)cc2c1)c1cn[nH]n1	1.69 µM (active)	
CCOC(=O)c1ccc(NC2CCCCC2)c(N)c1	9.52 µM (active)	
Cc1onc(-c2c(Cl)cccc2Cl)c1CC(=O)NCc1ccc(OCC(F)(F)F)nc1	19 µM (active)	
Cc1c(F)cc(C(=O)NC2CC2)cc1-c1ccc(C(=O)NCC(C)(C)C)cn1		0.429
COc1cc(Cc2cnc(N)nc2N)c(C(C)C)cc1OC		-29
COc1cccc(CN(C(=O)CC(C)(C)C)C2CC(C(=O)N3CCNCC3)N(Cc3ccc4c(c3)OCO4)C2)c1 (stereo not drawn)	26.8 µM (active)	
N[C@@H](CC(=O)Nc1ccc(Oc2cc(F)c(F)cc2Br)cc1)C(=O)O		6.41
O=C(OC(C(F)(F)F)C(F)(F)F)N1CCN(Cc2cccc(Oc3ccccc3)c2)CC1	1.51 µM (active)	

Target: Cytochrome P450 2C9 (Homo sapiens) (UniProt P11712)
Sequence (P11712 whole entry, looked up): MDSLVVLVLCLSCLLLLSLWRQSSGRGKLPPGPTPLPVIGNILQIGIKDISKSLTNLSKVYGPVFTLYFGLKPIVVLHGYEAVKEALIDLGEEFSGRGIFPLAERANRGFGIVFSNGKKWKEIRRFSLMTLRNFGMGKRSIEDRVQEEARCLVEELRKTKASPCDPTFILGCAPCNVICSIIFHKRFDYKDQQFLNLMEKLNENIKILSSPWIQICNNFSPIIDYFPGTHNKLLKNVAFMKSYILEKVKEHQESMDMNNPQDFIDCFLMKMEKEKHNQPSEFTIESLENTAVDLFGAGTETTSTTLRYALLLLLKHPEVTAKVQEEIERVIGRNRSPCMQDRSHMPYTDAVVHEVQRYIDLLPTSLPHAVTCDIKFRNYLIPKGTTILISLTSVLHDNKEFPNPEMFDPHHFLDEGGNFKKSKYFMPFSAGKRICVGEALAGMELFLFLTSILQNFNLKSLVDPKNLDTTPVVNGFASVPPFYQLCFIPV
Experiment: Cytochrome P450 family 2 subfamily C member 9 (CYP2C9) small molecule antagonists: luciferase biochemical (cell-free) qHTS assay (AID 1645842; active = well fitted curve in the direction sought with a large enough effect in the repeat runs; an effect the other way counts as inactive or inconclusive; note: potency is the fitted concentration of half-maximal effect; nearly all actives have a fitted effect of over 55% in size)
Settings: P450-Glo CYP2C9 enzyme assay, luciferin luminescence; series mostly up to 57.4 µM; activity change, negative = inhibition: at the top concentration
Outline: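 Luminescence, after 20 min with luciferin detection reagent, reflected CYP2C9 turnover during a 1 h NADPH-driven reaction at 37C. Enzyme-substrate mix contained 0.4% bovine serum albumin and was preincubated with compound 10 min at room temperature.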

SMILES	Potency
CCOc1ccc(-c2nn3ncccc3c2-c2ccc(S(C)(=O)=O)cc2)cc1	4.77 µM (active)
CCOC(=O)c1ccc(NC2CCCCC2)c(N)c1	5.35 µM (active)
Cc1onc(-c2c(Cl)cccc2Cl)c1CC(=O)NCc1ccc(OCC(F)(F)F)nc1	2.39 µM (active)
O=C(OC(C(F)(F)F)C(F)(F)F)N1CCN(Cc2cccc(Oc3ccccc3)c2)CC1	19 µM (active)

— PubChem BioAssay (NCATS)
